Compound activity (PubChem)
HIF act: HIF pathway transcriptional activation | U2OS HRE-luciferase reporter, luminescence; normalized: DMSO 0%, desferrioxamine 100% | 300,000 compounds, 0.32% hits | activation, % at 7.5 µM (by protocol) | AID 1910;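 active = mean activation of at least 10% of the iron chelator positive control signal, with at least half of replicates also reaching 10%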
GC-B act: GC-B (human) receptor activation; P20594; HEK293-GC-B cells, CNP EC30, cGMP TR-FRET; 0% at EC30 CNP, 100% saturating CNP; activation, % at 10 µM; 370,000 compounds, 0.11% hits; AID 1920062;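 active = activation at 10 µM reaching about 35% in either raw or pattern-adjusted values, limit read from the data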
GC-A act: GC-A (human) enzyme activation; P16066; AID 1671463; activation, % at 10 µM; 370,000 compounds, 0.14% hits; HEK293 GC-A cells, cGMP TR-FRET, EC30 ANP; 0% at EC30 ANP, 100% saturating ANP; in the data active = activation above about 40%
Target sequence (P16066 whole entry, looked up): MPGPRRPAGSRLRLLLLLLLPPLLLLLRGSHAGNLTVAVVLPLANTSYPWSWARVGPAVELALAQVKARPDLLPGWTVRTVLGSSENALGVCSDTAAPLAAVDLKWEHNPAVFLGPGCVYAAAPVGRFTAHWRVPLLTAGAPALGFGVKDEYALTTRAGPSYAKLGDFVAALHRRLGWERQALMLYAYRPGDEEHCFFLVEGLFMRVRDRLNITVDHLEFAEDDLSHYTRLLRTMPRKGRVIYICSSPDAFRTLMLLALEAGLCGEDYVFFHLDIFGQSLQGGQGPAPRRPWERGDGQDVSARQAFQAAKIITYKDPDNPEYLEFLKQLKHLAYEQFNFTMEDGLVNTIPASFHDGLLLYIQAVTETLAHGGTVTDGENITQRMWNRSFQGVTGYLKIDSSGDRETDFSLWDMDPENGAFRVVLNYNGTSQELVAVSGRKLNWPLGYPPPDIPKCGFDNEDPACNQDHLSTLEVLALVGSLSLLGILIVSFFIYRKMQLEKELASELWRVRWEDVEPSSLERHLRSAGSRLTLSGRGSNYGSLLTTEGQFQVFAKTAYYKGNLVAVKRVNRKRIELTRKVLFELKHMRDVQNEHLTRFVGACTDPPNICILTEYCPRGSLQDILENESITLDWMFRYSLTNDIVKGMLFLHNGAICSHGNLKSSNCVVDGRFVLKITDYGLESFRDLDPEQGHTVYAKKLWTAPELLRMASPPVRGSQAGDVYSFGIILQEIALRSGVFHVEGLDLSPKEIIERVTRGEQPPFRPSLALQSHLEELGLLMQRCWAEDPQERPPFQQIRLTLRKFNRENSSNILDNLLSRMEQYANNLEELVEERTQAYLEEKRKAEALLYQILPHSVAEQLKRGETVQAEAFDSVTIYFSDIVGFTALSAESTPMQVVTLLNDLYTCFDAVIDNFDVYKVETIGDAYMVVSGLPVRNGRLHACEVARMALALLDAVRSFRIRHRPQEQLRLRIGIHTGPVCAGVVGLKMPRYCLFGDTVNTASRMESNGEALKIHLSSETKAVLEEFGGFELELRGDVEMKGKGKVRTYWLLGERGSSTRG
proKLK7 act: activators of human kallikrein-7 zymogen; P49862; purified proKLK7, EDANS-DABCYL substrate fluorescence; 100% is mature enzyme control, 0% vehicle; activation, % at 7 µM; 370,000 compounds, 0.9% hits;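 active = activation above the mean of all tested compounds plus 3 SD, computed per campaign excluding outliers beyond control limits, cut at about 13% in these data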
Starred values were filed as active, the others as inactive; / = no result given. Rows were chosen to be rich in hits. Some 1.3% of all compounds tested hit in one or more screens of this group.

SMILES	HIF act	GC-B act	GC-A act	proKLK7 act
Cc1cccc(/C=N\NC(=O)c2ccc(Cl)cc2)c1O	42*	1	-1	-11
CC(C)n1cc(/C=C(\C#N)S(=O)(=O)c2ccccc2)c2ccccc21	0	51*	37	-14
Cc1ccc(C(=O)CCS(=O)(=O)c2ccc(F)cc2)cc1	0	-6	52*	0
CCn1c(C)nc2cc(C(=O)N/N=C/c3ccccc3)ccc21	4	-5	-2	0
Cc1ccc2nc(NC(=O)C3CCCN(S(=O)(=O)c4cccnc4)C3)sc2c1 (stereo not given)	0	-8	48*	0
O=c1cc(-c2ccccc2)c2cc(Cl)c(O)c(CN3CCOCC3)c2o1	0	-5	3	13
Cc1ccc(O)c(NC(=O)c2ccc3c(c2)C(=O)N(Cc2ccco2)C3=O)c1	32*	4	1	0
COC(=O)C1CN(C2CCCC2)CCS(=O)(=O)N1Cc1ccc(C(F)(F)F)cc1 (stereo not given)	/	-1	-3	0
O=C(NCc1ccco1)c1cc2cc3ccc(Cl)cc3nc2o1	1	11	15	1
O=C(CCCOc1ccc(Cl)cc1Cl)N/N=C/c1ccccc1	1	-4	9	1
O=C(NCCc1c[nH]c2ccccc12)OCc1cn(Cc2ccccc2C(F)(F)F)nn1	/	1	-1	0
COc1ccc2c(c1)CN1C(=O)N(CCc3ccccc3)S(=O)(=O)CC21 (stereo not given)	/	6	1	0
CCOC(=O)CCS(=O)(=O)c1nc(-c2ccccc2)cc(C(F)(F)F)n1	10*	/	/	/
CNc1nnc(-c2ccc(N(C)C)cc2)s1	/	-5	-6	40*
O=C(OCn1ncc(Cl)c(Cl)c1=O)c1ccccc1Cl	-3	33	43*	0
O=C1CCCc2nc3c(cc21)C(O)Oc1c-3ccc2ccccc12 (stereo not given)	0	11	15	-2
CC1(C)Cc2c(C#N)c(SCc3ccccc3)nc(N3CCOCC3)c2CO1	0	52*	21	0
CCCCCn1nnnc1C1(C)CCCC(=O)N1Cc1ccco1 (stereo not given)	/	4	0	0
CCN(CC)Cc1c(O)ccc2c(=O)c(-c3ccc4c(c3)OCCO4)coc12	0	-3	4	4
CCN(CC)C(=O)[C@H]1CC(CC(=O)NCc2ccco2)C(=O)N2CCc3c([nH]c4ccc(OC)cc34)[C@]12C (stereo not given in full)	/	-6	-5	0
C=CCN1C(=O)[C@@H](CC(=O)N2CCC(c3ccccc3)CC2)[C@]2(C(=O)OC)CCCCC=C12	/	3	3	0
COc1ccccc1/C=N/NC(=O)c1cccc(OC(F)(F)C(F)F)c1	/	-3	3	0
Cc1cc(NC(=O)CCCS(=O)(=O)c2nc(-c3cccs3)cc(C(F)(F)F)n2)no1	13*	6	16	-11
Cc1ccc(S(=O)(=O)CCC(=O)c2ccc(F)cc2)cc1	0	-3	71*	0
COc1ccc(CCC(=O)NNC(=O)Nc2ccc(OC)c(OC)c2)cc1	-1	0	1	-1
SMILES	HIF act	GC-B act	GC-A act	proKLK7 act
COC(=O)[C@]12C[C@H](CC(=O)NCc3cccc4ccccc34)C(=O)N(Cc3cccc4ccccc34)C1=C[C@H](C1CCCC1)O[C@@H]2C	/	-1	-3	0
Cc1ccc(Cc2c(-c3ccc(C)cc3)nc3ccc(Cl)cn23)cc1	/	37*	30	-3
O=C(CSc1nnc(-c2ccccc2)n1-c1ccc(Cl)cc1)c1ccc(F)cc1	/	-7	-6	1
Cc1cc(N2CCOCC2)nc2ccc(NC(=O)C3CCCCC3)cc12	/	2	1	-1
O=C(O)c1ccccc1C(=O)c1cccc2c(Br)cccc12	/	26	58*	-1
Oc1ccc2ccccc2c1N=Nc1ccccn1	33*	-11	-1	0
CN1CCCN(C(=O)C2CCN(c3ncnc4c3sc3cccc(F)c34)CC2)CC1	/	-5	7	-1
COc1cc(C(=O)N/N=C(\c2ccccc2)c2ccccn2)cc(OC)c1OC	64*	1	0	-1
COCC(=O)N(C)[C@H]1C[C@H]2c3[nH]c4c(-c5ccccc5)cccc4c3CCN2C(=O)[C@H]1[C@H](C)O	/	-2	2	-2
O=[N+]([O-])c1cc(Cl)cc(/C=N\Nc2ccccn2)c1O	21*	-2	-5	0
COCCCNC(=O)c1cc2c(-c3cccc(OC)c3)nn(C)c2s1	-13	-2	0	2
Brc1ccc(-c2nn3c(-c4ccccc4)nnc3s2)o1	/	-7	1	0
CCOc1ccccc1N(CC(=O)N/N=C/c1cc(Br)ccc1OC)S(C)(=O)=O	26*	12	10	0
O=C(NCC1CCCO1)c1cc(-c2ccccc2F)no1 (stereo not given)	13*	-2	3	0
O=C(NC1=NC2(C=C3CCCCC3n3c(=O)n(-c4ccccc4)c(=O)n32)CN1CC1CC1)c1ccccc1 (stereo not given)	/	4	0	1
O=C(N/N=C/c1cc(O)ccc1Br)c1cccnc1	14*	-7	0	-6
CSc1ccc(/C=C/C(=O)OCC(=O)NC2CCCCCC2)cc1	/	-4	5	-13
COc1cc(OC)c2nc(C)c3c(c2c1)N(c1ccc(O)cc1)CC3	16*	-19	-38	1
c1ccc(-c2ccc(CNc3nc(-c4ccccn4)nnc3-c3ccccc3)cc2)cc1	/	1	0	/
C/C(=N\NC(=O)CN1CCCCC1)c1ccccc1O	13*	-1	-3	1
CC(=O)c1ccc(NC(=O)C2CCN(S(=O)(=O)c3ccc4c(c3)N(C(C)=O)CCO4)CC2)cc1	1	3	-1	1
O=C(CSc1cccc2cccnc12)OCC(=O)c1ccc(Br)cc1	0	-5	3	6
CCCC(=O)NC(c1ccc(N(C)C)cc1)c1ccc2cccnc2c1O (stereo not given)	48*	-1	1	0
COc1ccccc1C(=O)N(Cc1ccccn1)CC1CCCO1 (stereo not given)	/	-2	3	0
CCCOc1ccccc1N/C(=N\S(=O)(=O)c1ccc(C)cc1)Nc1nc(C)cc(C)n1	0	54*	45*	0
COC1=C(OC)C(=O)C(Sc2ccc3ccccc3c2)=CC1=O	/	20	40*	0
O=C(Nc1ccc(Cl)cc1)C1CCCN1S(=O)(=O)c1cccnc1 (stereo not given)	/	-7	2	0
O=C(Cn1ncc(Cl)c(Cl)c1=O)c1ccc(Cl)cc1	-5	22	70*	0
